Among the data in PubChem BioAssay are composite z-score values, retold here.

Torsin-1A (Homo sapiens), sequence (O14656 whole entry, looked up): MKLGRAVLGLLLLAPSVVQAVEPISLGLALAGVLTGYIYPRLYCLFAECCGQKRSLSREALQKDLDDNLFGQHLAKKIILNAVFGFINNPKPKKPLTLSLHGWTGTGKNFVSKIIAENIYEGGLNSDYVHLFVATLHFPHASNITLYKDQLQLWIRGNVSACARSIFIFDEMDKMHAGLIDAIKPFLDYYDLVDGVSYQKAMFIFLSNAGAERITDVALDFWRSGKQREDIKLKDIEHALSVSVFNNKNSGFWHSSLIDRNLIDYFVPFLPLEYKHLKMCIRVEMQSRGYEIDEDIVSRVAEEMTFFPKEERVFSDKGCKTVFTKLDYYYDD

This experiment concerns the target Torsin-1A (Homo sapiens) (UniProt O14656). Description: torsin A binders from cell lysate, primary screen, small-molecule microarray, wild-type, 635/667 nm (AID 1149). The note with it: COS7 hTOR1A-WT lysate, 635 nm fluorescence, higher = more signal.
Compound `COc1ccc(C(=O)Nc2cccc(CN3C(=O)[C@]4(O[C@H](CCn5cc(CCO)nn5)[C@@H]([Si](C)(C)c5ccc(OC)cc5)[C@@H]4C)c4ccccc43)c2)cc1` displayed a composite z-score of 0.188.
Regarding `CS(=O)(=O)CCOC(=O)C1=CC(CCCO)=CC(c2ccc(CN3CCCC3)cc2)N(Cc2cccc(OC(F)(F)F)c2)C=C1C(=O)OCCS(C)(=O)=O` (stereo unspecified), the composite z-score was found to be 0.907.
`COC(=O)c1c2oc(c1C(=O)OC)C(=O)N[C@@H](C(C)C)Cn1cc(nn1)C1(CCCCC1)NC(=O)N[C@H](CO)CC2`: the composite z-score was determined as 0.935.
Take `O=C1O[C@@H](c2ccccc2)[C@@H](c2ccccc2)N2[C@@H](c3ccc(OCCO)cc3)[C@]3(C(=O)Nc4ccc(C#CCCO)cc43)[C@@H](C(=O)NC[C@H](O)c3ccccc3)[C@H]12`: the composite z-score came out at 0.458.
Consider `CC(c1ccccc1)C(O)C1C=CC2C(=O)N(c3ccccc3)C(=O)C2N1Nc1ccccc1` (stereo unspecified), for which the composite z-score came to 0.524.
For the compound `CC1CC/C=C\[C@H]2OC34C=CCN(Cc5ccccc5)C(=O)[C@H]3N(C(C)CO)C(=O)[C@@H]4C2C(=O)O1` (stereo partly specified), the composite z-score is -0.859.
